Data on 37 compounds can be found in PubChem BioAssay (Tox21).

Several values for one entry are separate records, joined by “and”; a condition that tells them apart may be missing. Identical values can stand only once. Records with an inconclusive call do not appear. A structure can be active in one record and inactive in another. Values without a mark were called inactive. Activity calls are given as the source filed them. Calls come from the whole dose curve; as a rule, active = well fitted cell-killing curve with a large enough effect in the repeat runs; inconclusive = weak or mixed curves, or effect the other way; inactive = flat fitted curve, though single readings scatter.
% is set by controls: 0 for no effect and ±100 for the full control effect; potency is the fitted concentration of half-maximal effect.

The assay is described as follows: qHTS RealTime-Glo MT Cell Viability Assay in HEK293 cells - 40 hour (AID 1224874). Note: nearly all actives have a fitted effect of over 50% in size. To be noted: RealTime-Glo luminescence; max response: hits give low values. The source says: U.S. Tox21 Program National Center for Advancing Translational Sciences [NCATS] NIH Chemical Genomics Center [NCGC] U.S. Environmental Protection Agency [EPA] National Institutes of Environmental Health Sciences [NIEHS] National Toxicology Program [NTP] U.S. Food and Drug Administration [FDA] Tox21 Assay Overview: Measure of cell viability is critical in the cell-base assay. Analysis of cell viability is necessary for the characterization of cell responses to cytotoxic drugs and environmental stress. A RealTime-Glo MT Cell Viability Assay to monitor cell viability in real time of continues cell culture during 40 hours of compound treatment was used to screen Tox21 10K library compounds in Hek293 cells. The RealTime-Glo MT Cell Viability Assay is a nonlytic, homogeneous, bioluminescent method to measure cell viability in real time using a simple, plate-based method. The assay involves adding NanoLuc luciferase and a cell-permeant prosubstrate to cells in culture. Viable cells reduce the proprietary prosubstrate to generate a substrate for NanoLuc luciferase. This substrate diffuses from cells into the surrounding culture medium, where it is rapidly used by the NanoLuc Enzyme to produce a luminescent signal. The signal correlates with the number of viable cells, making the assay well suited for cytotoxicity studies.
Tox21 Assay Protocol Summary: The mixture of Hek293 cell suspension and reagents were dispensed at 600cells/6 ul/well in 1536-well tissue culture treated black solid bottom plates using a Multidrop dispenser. After the assay plates were incubated at a 37 C/5% CO2 incubator for 5 hours, 23 nL of compounds dissolved in DMSO, positive and negative controls was transferred to the assay plate by a pintool work station. The plates were incubated at 37 C for 40 hours. The luminescence intensity were measured at 0h, 8h, 16h, 24h, 32h and 40h time points using ViewLux plate reader during compound treatment.
For the compound `CC(C)c1ccc(S(=O)(=O)O)cc1`, the max response is -1.12% and 9.2%.

Regarding `CCC(O)OCCCOC` (stereo not given), the max response was 1.35% and 16.2%.

For the compound `CC(=O)CC(=O)Nc1ccccc1C`, the max response is -0.0445% and -13.2%.

As for `CC1=CC(=O)NS(=O)(=O)O1`, the max response was -28.6% and 3.78%.

For the compound `C#C[C@]1(O)CC[C@H]2[C@@H]3CCC4=CC(=O)CC[C@@H]4[C@H]3CC[C@@]21C`, the max response was -16%.

For the compound `CN(C)CCOCCN(C)C`, the max response is 0.168% and 5.1%.

With `O=C(O)c1cc(C(=O)O)cc(S(=O)(=O)O)c1`, the max response was -1.84% and 1.2%.

For the compound `CC(=O)OCC(=O)[C@@]12N=C(C)O[C@@H]1C[C@H]1[C@@H]3CCC4=CC(=O)C=C[C@]4(C)[C@H]3[C@@H](O)C[C@@]12C`, the max response is -2.48% and 0.51%.

As for `O=C(O)c1ccccc1C(c1ccc(O)cc1)c1ccc(O)cc1`, the max response was 2.57% and 12.8%.

For the compound `CCCC(C)=O`, the max response is 3.18% and 6.23%.

On to `C=CCNC(N)=S`, for which the max response is -13.5% and 2.87%.

Consider `CCCCCCCCCCCCc1ccccc1`, for which the max response was 7.72% and -4.38%.

As for `O=C(Oc1ccccc1)c1ccccc1`, the max response is -9.85% and 1.19%.

In the case of `O=c1[nH]nnc2ccccc12`, the max response was 2.18% and -25.5%.

As for `CCCCCC1=CCCC1=O`, the max response is 5.34% and -3.52%.

On to `OCCOCCN1CCN(C2=Nc3ccccc3Sc3ccccc32)CC1`, for which the Potency was 9.52 µM (active) and the max response was -19.6%.

Regarding `CCCCC(CC)COC(=O)CS` (stereo not given), the max response was 6.5% and the Potency was 19.5 µM (active).

In the case of `Cc1cccnc1`, the max response is -5.56% and 0.742%.

For the compound `OCC(CO)(CBr)CBr`, the max response was -5.13% and 3.96%.

For the compound `OCCOCCOCCO`, the max response was -0.565% and 3.8%.

In the case of `C=C(C)C(=O)Nc1ccc(Cl)c(Cl)c1`, the Potency was 19.7 µM (active) and 24.4 µM (active).

Take `CCCCCCCCCC`: the max response is 1.13% and 22.3%.

Regarding `O=C(O)c1cc(O)c(O)c(O)c1`, the max response was -26.7% and 2.18%.

As to `CCCCOC(=O)COc1ccc(Cl)cc1Cl`, the max response is -3.14% and 1.1%.

For `COc1ccc(Nc2ccccc2)c(C)c1`, the max response was 2.22% and -26.6%.

As to `COCCCOc1ccnc(CS(=O)c2nc3ccccc3[nH]2)c1C` (stereo not given), the max response is -13.3% and the Potency is 9.74 µM (active).

Turning to `CCCCC(CC)CO` (stereo not given), the max response was 6.29% and 2.53%.

In the case of `CCCCC(CC)COC(=O)C(C#N)=C(c1ccccc1)c1ccccc1` (stereo not given), the max response was -27.4%.

As for `Nc1ccccc1[N+](=O)[O-]`, the max response is 3.94% and 2.64%.

Take `Cc1ccc(S(N)(=O)=O)cc1`: the max response is 1.64%.

Turning to `CC(C)CC(=O)CC(C)C`, the max response is 3.78% and -11.6%.

As to `O=[N+]([O-])c1ccc(/C=C/c2ccc([N+](=O)[O-])cc2S(=O)(=O)O)c(S(=O)(=O)O)c1`, the max response is 6.57% and 8.56%.

Take `CC1CCC(C(C)C)C(O)C1` (stereo not given): the max response was -2.01% and 1.75%.

In the case of `CCCCCCCCCCCCCCO`, the max response is -1.67% and 1.72%.

Consider `COc1ccc2cc([C@H](C)C(=O)O)ccc2c1`, for which the max response is 5.06% and -0.971%.

`CC1CCC2CC1C2(C)C` (stereo not given): the max response was -4.21% and 10.8%.

For `C#CCN(C)Cc1ccccc1`, the max response was -0.876% and -0.317%.
